Data on six compounds can be found in PubChem BioAssay.

Several values for one entry are separate records, joined by “and”; a condition that tells them apart may be missing. Equal entries are not always repeated. Some compounds were tested as several samples or in several runs, with calls that do not always agree. Activity calls are given as the source filed them. Unless noted, the rule behind the calls is not given here.

Assay [1] in a line: liver-stage malaria parasite load reduction – cell-based, known kinase inhibitor set, luminescence, hepatoma host viability (AID 624392).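 Note: infected cells incubated roughly two days before readout.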 As to conditions: Plasmodium liver stage in hepatoma cells, luciferase luminescence, concentration not given here; liver cell % of control: measured here: host liver cell viability; parasite % of control: stronger effect = lower value.
Assay [2] in a line: altered dexamethasone sensitivity, NF-kB reporter, cell-based, luciferase, IL-1B stimulus (AID 624486).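 For percent of negative control (+Dex): 100% = mean signal of vehicle control wells on the plate.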 As to conditions: IL-1B + dexamethasone, luminescence; percent of negative control (+Dex): actives lie on both sides, concentration not given here; z-score: measured here: IL-1B alone, no Dex.
A short description of assay [3]: C. elegans survival during P. aeruginosa infection – whole organism (AID 651566).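 Note: tested at 14 µM; sign flipped so higher z means a lower ratio.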 The following applies: C. elegans killed by P. aeruginosa, survival ratio.
The nature of assay [4]: pro-inflammatory signaling induction in mouse macrophages – cell-based, murine, luminescence (AID 652131). The following applies: murine macrophage pro-inflammatory reporter, stronger effect = higher value.
The target in assay [5] is Cellular tumor antigen p53 (Homo sapiens) (UniProt P04637). Nature of the assay: GFP-p53 level modulators in HPV16+ cells – imaging, known kinase inhibitor set, EGFP/DsRed ratio (AID 1053116).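 Note: cells exposed to compounds for 24 h at 37 °C before reading.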 The following applies: GFP-p53 stability, stronger effect = higher value; EGFP object count: measured here: GFP-p53 positive objects count.
Assay [6] is described as follows: inducers of IRF3 signaling, differentiated THP-1 – cell-based, PMA-stimulated THP-1, luminescence (AID 1053176). The following applies: PMA-differentiated THP-1, IRF3 reporter luminescence; stronger effect = higher value.
Assay [7] is described as follows: MELAS cybrid and Rieske KO viability enhancers – cell-based, MELAS cybrids, Rieske KO mouse fibroblasts, CellTiter-Glo, primary screen (AID 1508586;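 active = mean z-score across replicates of 1.96 or higher in either the MELAS or the Rieske mutant cell line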;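 note: z relative to plate mean and SD of compound and empty wells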). The following applies: low glucose. On the technique in general: ATP-based viability assays read luminescence as a measure of living cells.
The nature of assay [8]: P. berghei load reduction in hepatocytes – cell-based, HepG2, luciferase luminescence, HepG2 viability, primary screen (AID 624349; in the data active = parasite load remaining mostly below about 12%, no sharp cut-off; inactive = mostly above about 10%;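 note: 100% = mean of DMSO negative control wells on the same plate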). As to conditions: P. berghei liver stage in HepG2, luciferase luminescence, concentration not given here; parasite load remaining: stronger effect = lower value; viability: measured here: HepG2 viability without parasites.
A short description of assay [9]: galactose survival enhancers in mitochondrial complex I cybrids – cell-based, galactose medium, ATP luminescence, primary screen (AID 1645843;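 active = z-score of at least 1.8 in each of two replicates, scored against plate mean and spread of sample wells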;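 note: positive z means more ATP and so rescue of galactose-driven cybrid death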). The following applies: complex I mutant cybrid cells, 72 h, stronger effect = higher value.
The mark [10] stands for this setting: MELAS cybrid survival, CellTiter-Glo 48 h, stronger effect = higher value.
Setting [11] is: Rieske KO mouse fibroblast survival, CellTiter-Glo 72 h.

Cellular tumor antigen p53 (Homo sapiens), sequence (P04637 whole entry, looked up): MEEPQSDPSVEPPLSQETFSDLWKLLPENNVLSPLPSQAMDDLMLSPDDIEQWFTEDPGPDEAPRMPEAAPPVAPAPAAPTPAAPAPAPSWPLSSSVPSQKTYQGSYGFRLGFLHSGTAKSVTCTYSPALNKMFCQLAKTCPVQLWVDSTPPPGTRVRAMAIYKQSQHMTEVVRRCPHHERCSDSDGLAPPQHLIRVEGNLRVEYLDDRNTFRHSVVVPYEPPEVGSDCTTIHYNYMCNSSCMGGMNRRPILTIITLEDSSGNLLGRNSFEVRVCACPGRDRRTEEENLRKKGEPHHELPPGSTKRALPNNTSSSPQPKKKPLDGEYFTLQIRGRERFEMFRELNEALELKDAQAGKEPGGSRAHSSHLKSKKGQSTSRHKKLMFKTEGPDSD

Turning to `Nc1ncnc2occ(-c3ccc(NC(=O)Nc4cc(C(F)(F)F)ccc4F)cc3)c12`, the liver cell % of control in assay [1] was 62.2% and 49.5%. For the same compound, in assay [1], the parasite % of control is 12.5% (inactive) and 10.2% (inactive). In addition, the percent of negative control (+Dex) in [2] is 62.5% (inactive) and 72.5% (inactive). In addition, the z-score in [2] was -4.27 and -2.6; in assay [3], -0.79 (inactive) and 0.505 (inactive); in [4], 0.268 (inactive) and -0.714 (inactive); in assay [7] (setting [10]), 0.841 (inactive) and 3.25 (active); in assay [7] (setting [11]) it was -0.123 and -0.164. Besides, in assay [5], the EGFP object count was 2 and 1. In assay [5], the EGFP/DsRed ratio was 0.017 (inactive) and 0.0224 (inactive). In addition, the fraction signal in assay [6] was -0.0025 (inactive) and -0.0215 (inactive).
Take `CCN1CCC(C(=O)NC2NNC3NNC(c4cccc(F)c4F)CC32)CC1` (configuration not stated): in assay [1], the liver cell % of control was 73.6%. Further, the parasite % of control in assay [1] is 144% (inactive). In addition, the percent of negative control (+Dex) in [2] was 114% (inactive). Moreover, the z-score in assay [2] was -0.315; in assay [3], -0.46 (inactive); in assay [4], 2.7 (inactive); in assay [7] (setting [10]) it was -0.831 (inactive); in assay [7] (setting [11]), -0.194. For the same compound, in [5], the EGFP object count was 15. In addition, the EGFP/DsRed ratio in assay [5] is 0.326 (inactive). In assay [6], the fraction signal is -0.002 (inactive).
In assay [1], `CN(C)c1cc2c(Nc3ccc4nc(Cc5ccccc5)[nH]c4c3)ncnc2cn1` showed a liver cell % of control of 154%. The parasite % of control in assay [1] was 105% (inactive). For the same compound, in [2], the percent of negative control (+Dex) is 77% (inactive). Further, the z-score in [2] is -0.53; in assay [3], 0.16 (inactive); in assay [4], 0.922 (inactive); in [7] (setting [10]), 0.173 (inactive); in assay [7] (setting [11]), -0.0343. In [5], the EGFP object count came to 3. Besides, the EGFP/DsRed ratio in assay [5] was 0.0121 (inactive). For the same compound, the fraction signal in assay [6] is -0.006 (inactive).
Turning to `Cn1cc(C2=C(c3cn(CCCSC(=N)N)c4ccccc34)C(=O)NC2=O)c2ccccc21`, in [8], the parasite load remaining is 30.4% (inactive) and the viability amounted to 73.7%. In [1], the liver cell % of control was found to be 100% and the parasite % of control is 330% (inactive). In addition, in assay [2], the percent of negative control (+Dex) was 98% (inactive) and the z-score amounted to 0.705. Also, in assay [5], the EGFP object count was found to be 1 and the EGFP/DsRed ratio is 0.00598 (inactive). Further, the fraction signal in [6] was -0.0115 (inactive). Further, in [7] (setting [10]), the z-score was 3.84 (active). In addition, the z-score in assay [7] (setting [11]) is -1.11. Further, in assay [9], the z-score was -0.7 (inactive).
Take `NS(=O)(=O)c1ccc(N=Nc2c(O)[nH]c3ccc(Cl)cc23)cc1`: in assay [1], the liver cell % of control is 91.6%. In assay [1], the parasite % of control was 111% (inactive). Further, the percent of negative control (+Dex) in [2] is 112% (inactive). Besides, the z-score in assay [2] is 0.905; in assay [3] it was 0.005 (inactive); in [4], 0.24 (inactive); in [7] (setting [10]), 1.43 (inactive); in assay [7] (setting [11]), -0.311. In assay [5], the EGFP object count was 6.5. In [5], the EGFP/DsRed ratio was 0.227 (inactive). Moreover, in [6], the fraction signal was 0.0005 (inactive).
Take `CS(=O)(=O)Nc1cccc(-c2ccc3c(NC(=O)C4CC4)n[nH]c3c2)c1`: in assay [1], the liver cell % of control stood at 89.6%. In assay [1], the parasite % of control was 233% (inactive). In [2], the percent of negative control (+Dex) was 96% (inactive). For the same compound, the z-score in assay [2] is 0.535; in assay [3] it was 0.185 (inactive); in [4], -0.214 (inactive); in assay [7] (setting [10]) it was -0.446 (inactive); in assay [7] (setting [11]) it was -0.47. Besides, in assay [5], the EGFP object count came out at 7. For the same compound, the EGFP/DsRed ratio in [5] was 0.137 (inactive). Further, in assay [6], the fraction signal is -0.0065 (inactive).

One may read the viability as a read-out of living cells in per cent, often relative to untreated cells.
